IMPase inh = cell-permeable inhibitors of inositol monophosphatase (IMPase) | 120,000 tested, under 10 active | CHO-M1 cells, IP1 accumulation, HTRF TR-FRET ratio | P97697 | AID 901 | inhibition (IP1 accumulation), % at 46.1 µM; active means well fitted curve in the direction sought with a large enough effect in the signal ratio, not every such curve was filed as active; inconclusive means small, poorly fitted or top-dose-only effect, or a change in a side signal; inactive means no such curve, though single readings can be large or run the other way; the % refers to the signal ratio;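 further: cells stimulated with carbachol in lithium chloride buffer; plate controls were DMSO basal wells for no effect and reference inhibitor wells for full effect; higher means more IMPase inhibition seen as more IP1 and lower FRET ratio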
Target sequence (P97697 whole entry, looked up): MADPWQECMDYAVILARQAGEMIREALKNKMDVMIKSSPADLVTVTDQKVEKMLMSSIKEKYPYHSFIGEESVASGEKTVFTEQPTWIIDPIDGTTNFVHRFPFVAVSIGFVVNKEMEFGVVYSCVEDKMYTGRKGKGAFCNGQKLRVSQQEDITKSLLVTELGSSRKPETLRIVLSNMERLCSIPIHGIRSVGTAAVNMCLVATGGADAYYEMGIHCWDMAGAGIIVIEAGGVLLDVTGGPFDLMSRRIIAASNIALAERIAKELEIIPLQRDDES
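Seeded CHO-M1 cells were dosed with compound at up to 46 uM, stimulated with carbachol for 30 min, then lysed in IP-One detection reagents. Higher IP1 lowers the TR-FRET signal.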
HTT cytoprotect = Huntington cell model cytoprotection by ATP luminescence | PC12 HTT-Q103 induced, cytoprotection, ATP luminescence, 40 h | Potency, µM (series often up to 56.4 µM), for inactives: cytoprotection (ATP increase), usual class: activators | actives 0.14% (n = 230,000) | AID 1471; further: potency means the concentration at half of the fitted maximal effect; % of control where 0% means no effect; nearly all actives have a fitted effect of over 45% in size
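Compounds added alongside 100 nM tebufenozide, which induces toxic Q103 huntingtin exon 1-GFP in stable PC12 cells; surviving cells quantified by luminescent ATP measurement. Medium: phenol red-free DMEM, 5% equine and 5% calf serum.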
HTT aggregate = inhibitors of mutant huntingtin aggregate formation in PC12 cells; actives 1.1% (n = 220,000); AID 1688; PC12 HttQ103-GFP aggregates, Acumen cytometry, 40 h; Potency, µM (series often up to 46.1 µM), inactives show at the highest dose activity change, negative = inhibition, usual class: inhibitors; further: potency means the concentration at half of the fitted maximal effect; on the % scale 0 is the no-effect control and ±100 the full control effect; nearly all actives have a fitted effect of over 60% in size
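Inducible Q103 Huntingtin exon 1–GFP PC12 line, 1500 cells/well in phenol red free DMEM with 5% equine and 5% calf serum. Tebufenozide 100 nM induced expression; compounds titrated; aggregates quantified by cytometry.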
IMPase Li inh = cell-permeable IMPase inhibitors with lithium potentiation | CHO-M1 cells, IP1 TR-FRET (IP-One), carbachol + lithium | Potency, µM (top dose mostly 59.4 µM), for inactives: at the top dose activity, negative = IMPase inhibition, most hits filed as inhibitors | actives 0.35% (n = 210,000) | AID 1457;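 further: IP1 builds up when IMPase is blocked and the TR-FRET signal falls; potency means the concentration at half of the fitted maximal effect; plate controls were basal vehicle for no effect and high inhibitor control for full effect; nearly all actives have a fitted effect of over 50% in size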
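Steps: plate 2000 CHO-M1 cells per well and culture 16–30 h; add compound and lithium; incubate 30 min, 37C; add d2-IP1 tracer and Eu cryptate anti-IP1 antibody in lysis buffer; read after 10 min at room temperature.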
Lamin A splicing = LMNA splicing modulation | HeLa LMNA splicing GFP/RFP minigene ratio, 48 h | Potency, µM (doses to about 46.1 µM), inactives show at the top dose ratio change, negative = inhibition, hits mostly inhibitors | actives 0.01% (n = 200,000) | AID 1487; active means well fitted inhibition curve with a large enough effect in the signal ratio, with a control signal flat, not every such curve was filed as active; inconclusive means small, poorly fitted or top-dose-only effect, or effect the other way, or a change in a side signal; the % refers to the signal ratio; further: potency means the concentration at half of the fitted maximal effect; on the % scale 0 is the no-effect control and ±100 the full control effect
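S3 HeLa stable clones carrying a lamin A-EGFP splicing minigene plus DsRed2 were seeded at 600 cells/well in Opti-MEM with 2% FBS, pin-dosed and incubated 48 h at 37°C. Acumen cytometry (488 nm) gave the GFP/RFP total-intensity ratio.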
NPSR antag = blocks cAMP signaling of the human neuropeptide S receptor | AID 1461 | Potency, µM (doses to about 38.3 µM), inactives show top-dose activity change, negative = inhibition, actives largely listed as inhibitors | actives 1% (n = 220,000) | CHO-NPSR cells, cAMP TR-FRET, antagonist mode | Q6W5P4; further: potency means the concentration at half of the fitted maximal effect; on the % scale 0 is the no-effect control and ±100 the full control effect; nearly all actives have a fitted effect of over 50% in size
Target sequence (Q6W5P4 whole entry, looked up): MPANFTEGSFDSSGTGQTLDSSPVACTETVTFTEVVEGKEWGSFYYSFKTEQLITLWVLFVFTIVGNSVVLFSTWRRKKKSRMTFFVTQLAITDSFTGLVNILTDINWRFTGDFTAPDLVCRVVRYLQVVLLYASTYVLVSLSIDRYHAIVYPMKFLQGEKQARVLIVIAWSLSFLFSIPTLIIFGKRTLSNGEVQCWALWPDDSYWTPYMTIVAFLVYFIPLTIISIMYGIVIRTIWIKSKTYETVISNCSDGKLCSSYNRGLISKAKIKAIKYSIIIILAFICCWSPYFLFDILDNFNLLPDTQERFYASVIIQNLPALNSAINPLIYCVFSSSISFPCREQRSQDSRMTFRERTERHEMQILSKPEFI
* marks the source's active call; other numbers are inactive results; ? = inconclusive; nt = no result shown; ! = repeats disagree; [ ] = another dose, or the depositor's remark. Hits are enriched below; roughly 1.6% of the tested compounds scored in any of these assays. Unless noted, the call rests on the fitted dose curve; in most records, active means well fitted curve in the direction sought with a large enough effect; inconclusive means small, poorly fitted or top-dose-only effect, or another doubt; inactive means no such curve, though single readings can be large; an effect the other way counts as inactive or inconclusive.

SMILES | IMPase inh | HTT cytoprotect | HTT aggregate | IMPase Li inh | Lamin A splicing | NPSR antag
COc1cc(C(=O)Nc2nc(-c3ccc(Cl)cc3)c(C)s2)ccc1OCC(=O)Nc1ccc(F)cc1 | 3 | -15%[10 µM] | ? | nt | 0% | 4µM*
CCOC(=O)Cc1csc(SCn2nnc3ccccc3c2=O)n1 | 1 | 13%[10 µM] | -17% | 15% | ? | -15%[46.1 µM]
Cc1onc(-c2ccccc2Cl)c1C(=O)NC(=S)NCC(=O)c1ccccc1 | nt | 5%[10 µM] | -4%[9.22 µM] | 10µM* | nt | ?
CCn1c(Oc2ccc(F)cc2)nc2c1c(=O)n(C)c(=O)n2C | nt | -32% | 11µM* | 3% | 20%[46 µM] | -1%
Cc1cc[n+](C2=C([O-])c3ccccc3C(=O)/C2=N\S(=O)(=O)c2cccs2)cc1C | nt | -2%[10 µM] | 10µM* | 4% | ? | -1%
Nc1c(Cl)cc(Cl)cc1Cl | nt | -9% | nt | -15% | nt | nt
CCOC(=O)N=Nc1c2ccccc2c2nc3no[nH]c3nc12 | nt | -183% | 1.3µM* | 23% | ? | 6.3µM*
CCCCn1c(=S)[nH]c2c(oc3ccc(Cl)cc32)c1=O | -23 | 16%[10 µM] | ? | 10µM* | -4% | -57%
CCS(=O)(=O)c1nnnn1-c1ccccc1S(C)(=O)=O | -10 | 13µM* | nt | 3%[38.3 µM] | ? | -20%[46.1 µM]
CCC(=NCCc1c(C)[nH]c2ccc(OC(F)(F)F)cc12)C1=C(O)CC(c2ccccc2)CC1=O (stereo not given) | nt | -63% | -17% | ? | nt | 10µM*
CC1CC(C)CN(S(=O)(=O)c2ccc(C(=O)NCCCn3ccnc3)cc2)C1 (stereo not given) | 5 | -125% | 7.9µM* | 12%[38.3 µM] | ? | -18%[46.1 µM]
NC(=O)N/N=C/c1c(Sc2nnnn2-c2ccccc2)nc2ccccn2c1=O | nt | 4.5µM* | 12%[9.22 µM] | nt | nt | 28%
CCOC(=O)c1sc(NC(=O)CSc2nc(C)cc(C)n2)c(C#N)c1C | -13 | -8% | -12% | -10%[38.3 µM] | 24% | -18%[46.1 µM]
CCOC(=O)c1ccccc1-n1c(C)cc(C2N=C(N)Nc3nc4ccccc4n32)c1C (stereo not given) | 11 | -6% | -2% | 45%[38.3 µM] | -2% | 13µM*
CCC/C=N/NC(=O)c1cc(Br)ccc1O | nt | 23%[10 µM] | 16µM* | 1% | -6% | 12%
COc1cc(C(=O)O[C@@H]2CC(C)=CC[C@@]3(C)CC[C@](O)(C(C)C)[C@H]23)ccc1O | nt | 19% | nt | nt | nt | nt
OCc1ccc(O)c2ncccc12 | 1 | -62% | 10µM* | 4%[38.3 µM] | ? | 2%[46.1 µM]
O=C1C(Cl)=C(N2CCN(c3ccccc3[N+](=O)[O-])CC2)C(=O)c2ccccc21 | nt | -11%[10 µM] | ? | 33% | ? | 10µM*
CCCC(=O)O[C@]1(C(=O)CCl)[C@H](C)C[C@@H]2[C@H]3CCC4=CC(=O)C=C[C@]4(C)[C@@]3(F)C(=O)C[C@@]21C | nt | -11% | 2% | nt | nt | nt
Cc1nn(-c2ccccc2)c(Cl)c1/C=N/NC(N)=O | nt | 14%[10 µM] | -24%[9.22 µM] | nt | nt | 1%
FC(F)(F)c1nc(=S)c2ccccc2[nH]1 | nt | 12% | -21% | 3.2µM* | nt | ?
CN1C(=O)C2(OCC(COc3ccc(Cl)cc3)O2)c2ccccc21 (stereo not given) | 0 | 11% | 1µM* | 11%[38.3 µM] | ? | -9%[46.1 µM]
C[C@@H]1[C@H](C)CC[C@@]2(C(=O)O)CC[C@]3(C)C(=CC[C@H]4[C@@]5(C)CC[C@@H](O)C(C)(C)[C@@H]5CC[C@@]43C)[C@@H]12 | -4[20.6 µM] | 1%[40.3 µM] | nt | 19% | -3% | nt
COc1cccc(Cn2c(=O)c(-c3cccs3)nc3cnc(Nc4ccccc4)nc32)c1 | nt | -12% | nt | -18% | nt | nt
CC1=CC(=C(c2ccc(N)cc2)c2ccc(N)cc2)C=CC1=N | nt | -62% | 7.9µM* | nt | nt | nt
SMILES | IMPase inh | HTT cytoprotect | HTT aggregate | IMPase Li inh | Lamin A splicing | NPSR antag
CCCC1(c2ccccc2)NC(=O)N(CC(=O)Nc2cc(C)on2)C1=O (stereo not given) | nt | 8%[10 µM] | 12% | 4% | ? | -3%
Cn1cc(-c2nc3cnc(Oc4ccccc4)nc3n(C)c2=O)c2ccccc21 | nt | -51% | nt | 7.1µM* | ? | nt
CC1CCC(C(C)C)C(OC(=O)Cn2c(-c3ccc(F)cc3)[n+](C)c3ccccc32)C1 (stereo not given) | 3 | -72%[10 µM] | ? | 24% | ? | -15%
CC1Cc2cc(/C(O)=C3/C(=O)C(=O)N(CCCn4ccnc4)C3c3ccncc3)ccc2O1 (stereo not given) | -27 | -20% | 6% | ? | 6% | 13%[46.1 µM]
CC1(C)Cc2c(C#N)c(N3CCN(C(=O)c4ccccc4Cl)CC3)nc(-c3ccco3)c2CS1 | 1 | -22% | 0% | 1%[38.3 µM] | 8% | ?
Nc1ccc2nc(-c3ccc(Cl)cc3)[nH]c2c1 | -19 | -92% | 17% | 10µM* | -19% | 2%[46.1 µM]
O=C(CN1CCCCCC1)NCC1CCCO1 (stereo not given) | nt | 2.2µM* | 17%[9.22 µM] | 8% | 20%[46 µM] | -14%
C[C@@H](CN1CCC(Cc2ccccc2)CC1)[C@H](O)c1ccc(O)cc1 | 13 | -4%[1.9 µM] | nt | nt | nt | nt
Oc1ccc(N2CCN(c3ncnc4sc5c(c34)CCC5)CC2)cc1 | 11 | 6%[10 µM] | 11µM* | 15%[38.3 µM] | ? | ?
Cc1cc(C)n(-c2ccc3cccc(NS(C)(=O)=O)c3n2)n1 | 2 | -59% | 8.9µM* | 33%[38.3 µM] | ? | -5%[46.1 µM]
C[C@H](Oc1ccc(Oc2cnc3ccc(Cl)cc3n2)cc1)C(=O)O | -4 | 3%[10 µM] | nt | -5% | nt | nt
Cc1cc(N/N=C/c2c(O)ccc3ccccc23)nc(-c2ccccc2O)n1 | nt | 27%[10 µM] | 10µM* | 0% | ? | -1%
CCCCCn1c(=O)[nH]c2cc(C(=O)N3CCN(Cc4ccc5c(c4)OCO5)CC3)ccc2c1=O | 5 | -14% | 8.9µM* | 33%[38.3 µM] | ? | -24%[46.1 µM]
CC1(C)Cc2c(sc3[nH]c(=S)n(Cc4ccccc4)c(=O)c23)CO1 | -12 | -60% | 18µM* | 1%[38.3 µM] | -23% | -2%[46.1 µM]
